Consider 31 molecules from PubChem BioAssay (EPA / NIEHS).

Calls of active or inactive are those of the source. How the source made its calls: active means hit-call score of the fitted dose curve at least 0.9, where 1 is the maximum; inactive means score below 0.9.

Assay [1] concerns the target Nuclear respiratory factor 1 (Homo sapiens) (UniProt Q16656). The experiment in a line: ATG_NRF1_CIS: Attagene CIS-FACTORIAL HepG2 Assay for human Nuclear Respiratory Factor 1 (NRF1) Orphan Gene (AID 2282987). Particulars: HepG2 NRF1 cis-element reporter, Attagene multiplex; actives raise or lower the signal. The essentials:
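Human hepatoma HepG2 cells carrying transfected promoter-regulated reporter units were incubated with test chemicals for 24 h. Reporter transcripts were measured by RT-PCR plus capillary electrophoresis, and endpoints derived by bidirectional fitting with DMSO as baseline.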

The nature of assay [2]: ATG_NFI_CIS: Attagene CIS-FACTORIAL HepG2 Assay for human Nuclear Factor I (NFI) (AID 2282989). Particulars: HepG2 cis-regulatory reporter, NFI response element transcription; actives raise or lower the signal. The essentials:
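Read-out: reporter mRNA via RT-PCR plus capillary electrophoresis with fluorescence detection. Transiently transfected HepG2 (endogenous TF activity on cis promoters), 24 h compound exposure; gain or loss of signal fitted against DMSO.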

Assay [3] addresses Myc proto-oncogene protein (Homo sapiens) (UniProt P01106). The experiment in a line: ATG_Myc_CIS: Attagene CIS-FACTORIAL HepG2 Assay for human Myelocytomatosis (Myc) Proto-Oncogene Transcription Factor (AID 2282990). The conditions noted are these: HepG2, Attagene cis-reporter transcription factor activity; actives raise or lower the signal. The essentials: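 Transiently transfected HepG2 cells bearing cis-promoter reporter units for endogenous transcription factors; 24 h exposure. Reporter mRNA measured by RT-PCR, 6-FAM primer extension, HpaI cut and capillary electrophoresis; bidirectional fit relative to DMSO.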

Assay [4] can be described thus: ATG_NRF2_ARE_CIS: Attagene CIS-FACTORIAL HepG2 Assay for human Nuclear Factor Erythroid 2 Related Factor 2 (NFR2) response to Antioxidant Response Elements (ARE) (AID 2282992).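 On AC50: reporter mRNA level measured by RT-PCR and capillary electrophoresis fluorescence.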 The conditions noted are these: HepG2 Attagene ARE/NRF2 reporter, transcription factor activity; actives raise or lower the signal. The essentials: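 HepG2 cells transiently transfected with multiplexed cis-element reporter constructs, 24 h after chemical dosing; reporter mRNA quantified by RT-PCR, fluorescent primer extension, HpaI digestion and capillary electrophoresis. Bidirectional fit relative to DMSO.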

Assay [5] in a line: ATG_Oct_MLP_CIS: Attagene CIS-FACTORIAL HepG2 Assay for human Octamer-Binding Transcription Factor (Oct) (AID 2282993). The conditions noted are these: HepG2 Attagene cis-factorial Oct reporter, mRNA; actives raise or lower the signal. The essentials: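 Read-out: reporter mRNA via RT-PCR plus capillary electrophoresis of 6-FAM-labelled fragments. Transiently transfected HepG2, 24 h exposure, endogenous TF activity on cis elements. Gain or loss of signal fitted relative to DMSO.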

Assay [6] is described as follows: ATG_NF_kB_CIS: Attagene CIS-FACTORIAL HepG2 Assay for human Nuclear Factor Kappa B (NF-kB) (AID 2282991). The conditions noted are these: HepG2 Attagene cis-factorial NF-kB reporter mRNA; actives raise or lower the signal. The essentials: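 Multiplexed cis-reporter assay in transiently transfected HepG2. 24 h treatment; RNA isolated, RT-PCR, labelled fragments resolved by CE. DMSO baseline.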

In assay [7] the target is Cellular tumor antigen p53 (Homo sapiens) (UniProt P04637). Briefly: ATG_p53_CIS: Attagene CIS-FACTORIAL HepG2 Assay for human p53 Transcription Factor (AID 2282994). Particulars: HepG2 p53 cis-element reporter, Attagene mRNA; actives raise or lower the signal. The essentials:
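HepG2 cells transiently transfected with cis-regulated multiple reporter transcription units, dosed 24 h. Reporter mRNA measured by RT-PCR, 6-FAM primer extension, HpaI digestion and capillary electrophoresis; bidirectional fit relative to DMSO.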

Assay [8] in a line: BSK_3C_TissueFactor: BioMAP Diversity Plus: 3C Assay for Tissue Factor Biomarker Activity (AID 2282997). The conditions noted are these: BioMAP 3C HUVEC, tissue factor biomarker readout; actives raise or lower the signal. The essentials:
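Dosing of human umbilical vein endothelial cells preceded a 24 h incubation. Tissue Factor was then read by ELISA, with increases and decreases both scored relative to DMSO controls.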

Assay [9] can be described thus: BSK_3C_uPAR: BioMAP Diversity Plus: 3C Assay for Urokinase-type plasminogen activator receptor (uPAR) Biomarker Activity (AID 2282998). The conditions noted are these: BioMAP 3C HUVEC, uPAR biomarker ELISA; actives raise or lower the signal. The essentials: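 HUVEC primary cells; 24 h post-dose; uPAR by ELISA; gain or loss of signal fitted bidirectionally vs DMSO baseline.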

Assay [10] in a line: BSK_3C_VCAM1: BioMAP Diversity Plus: 3C Assay for Vascular cell adhesion molecule 1 (VCAM1) Biomarker Activity (AID 2282999). Particulars: BioMAP 3C HUVEC, VCAM1 ELISA, cytokine-stimulated; actives raise or lower the signal. The essentials:
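Human umbilical vein endothelial cells (3C system), biomarker read by ELISA 24 h after dosing; bidirectional fit against DMSO baseline. Cytotoxicity tracked by SRB total-protein staining in parallel cultures at biomarker time.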

Sequence of Myc proto-oncogene protein (Homo sapiens) (P01106 whole entry, looked up): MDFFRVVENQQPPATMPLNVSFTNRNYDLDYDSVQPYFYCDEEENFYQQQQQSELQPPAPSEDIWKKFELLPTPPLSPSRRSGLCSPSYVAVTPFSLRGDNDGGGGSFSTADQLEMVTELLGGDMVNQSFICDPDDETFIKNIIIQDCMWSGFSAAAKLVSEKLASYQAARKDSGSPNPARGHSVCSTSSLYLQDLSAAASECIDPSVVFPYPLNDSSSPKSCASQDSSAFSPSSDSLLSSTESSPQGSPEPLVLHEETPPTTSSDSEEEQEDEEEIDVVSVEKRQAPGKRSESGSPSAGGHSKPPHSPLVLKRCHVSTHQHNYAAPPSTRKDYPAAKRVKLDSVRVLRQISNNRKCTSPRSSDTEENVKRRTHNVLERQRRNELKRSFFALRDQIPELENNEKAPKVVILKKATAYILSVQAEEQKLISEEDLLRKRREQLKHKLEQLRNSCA
Sequence of Cellular tumor antigen p53 (Homo sapiens) (P04637 whole entry, looked up): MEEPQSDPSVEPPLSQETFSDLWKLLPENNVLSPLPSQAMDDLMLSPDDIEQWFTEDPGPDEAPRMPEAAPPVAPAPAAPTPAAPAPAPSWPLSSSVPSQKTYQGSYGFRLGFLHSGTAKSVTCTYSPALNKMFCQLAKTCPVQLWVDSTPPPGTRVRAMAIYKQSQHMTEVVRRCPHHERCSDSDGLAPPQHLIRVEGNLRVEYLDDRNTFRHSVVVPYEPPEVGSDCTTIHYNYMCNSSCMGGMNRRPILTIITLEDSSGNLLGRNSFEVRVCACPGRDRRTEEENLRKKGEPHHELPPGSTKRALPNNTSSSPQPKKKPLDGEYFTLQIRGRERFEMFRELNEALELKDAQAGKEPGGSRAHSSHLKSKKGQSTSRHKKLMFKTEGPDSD
Sequence of Nuclear respiratory factor 1 (Homo sapiens) (Q16656 whole entry, looked up): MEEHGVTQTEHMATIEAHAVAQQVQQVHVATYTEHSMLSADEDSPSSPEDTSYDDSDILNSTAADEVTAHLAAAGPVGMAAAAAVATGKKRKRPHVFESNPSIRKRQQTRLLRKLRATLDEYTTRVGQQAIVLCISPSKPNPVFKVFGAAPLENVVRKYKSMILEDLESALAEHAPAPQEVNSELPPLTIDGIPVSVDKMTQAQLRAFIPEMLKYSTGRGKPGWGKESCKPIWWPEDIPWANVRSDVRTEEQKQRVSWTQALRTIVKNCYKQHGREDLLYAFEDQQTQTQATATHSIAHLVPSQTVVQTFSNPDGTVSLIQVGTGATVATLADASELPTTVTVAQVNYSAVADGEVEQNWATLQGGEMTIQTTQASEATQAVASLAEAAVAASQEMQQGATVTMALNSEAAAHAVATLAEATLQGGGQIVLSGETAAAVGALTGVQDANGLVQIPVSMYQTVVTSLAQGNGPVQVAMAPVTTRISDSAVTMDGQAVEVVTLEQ

Take `CC(C)(CO)C(O)C(=O)NCCCO` (centres undefined): the outcome in assay [1], in [2], in assay [3], in assay [4] and in assay [5] was inactive.
As for `CC(C=O)c1ccccc1` (centres undefined), the molecule was called inactive in assay [1], in [2], in [3], in assay [6], in assay [5] and in assay [7].
As to `COc1ccc(-c2coc3cc(O)cc(O)c3c2=O)cc1`, the AC50 in [1] is 25.9 µM (active); in assay [4], 27.2 µM (active); in [5], 39 µM (active). Further, the result in assay [2] and in assay [3] was inactive.
As for `Nc1ccc(C(=O)OCCCOC(=O)c2ccc(N)cc2)cc1`, the call in [1], in assay [2], in assay [3], in assay [6], in assay [5] and in assay [7] was inactive.
`C=C1C[C@H]2[C@@H]3C=C(C)C4=CC(=O)CC[C@]4(C)[C@H]3CC[C@]2(C)[C@@]1(OC(C)=O)C(C)=O`: the AC50 in [1] was 88.1 µM (active); in [2], 106 µM (active); in assay [4], 42.1 µM (active). For the same molecule, the molecule was called inactive in [3] and in [5].
`COC(C=C(C)CCC=C(C)C)OC`: the outcome in assay [1], in assay [2], in assay [3], in assay [6], in assay [5] and in [7] was inactive.
Consider `Cc1noc(NS(=O)(=O)c2ccc(N)cc2)c1C`, for which the molecule was classed as inactive in [1], in [2], in [3], in assay [6], in assay [5] and in assay [7].
As to `O=C1CCCCC1C1CCCCC1` (centres undefined), the call in assay [1], in assay [2], in [3], in assay [4] and in [5] was inactive.
Turning to `CO[Si](CCCS)(OC)OC`, the outcome in assay [1], in assay [2], in assay [3], in assay [6], in [5] and in assay [7] was inactive.
As for `O=C1c2ccccc2C(=O)c2cc(S(=O)(=O)O)ccc21`, the call in [1], in assay [2], in assay [3] and in assay [5] was inactive. In addition, in assay [4], the AC50 was 100 µM (active).
Turning to `COC(Cc1ccccc1)OC`, the call in [1], in assay [2], in assay [3], in [4] and in [5] was inactive.
On to `CCc1cccc(C)c1N(C(=O)CS(=O)(=O)O)C(C)COC` (centres undefined), for which the call in assay [1], in assay [2], in assay [3], in assay [6], in assay [5] and in [7] was inactive. The outcome in assay [8], in assay [9] and in assay [10] was inactive.
`CCCCCCCCCCCCC`: the outcome in assay [1], in [2], in assay [3], in [6], in [5] and in [7] was inactive.
For `O=S(=O)(O)c1ccc(Nc2nc(Nc3ccc(C=Cc4ccc(Nc5nc(Nc6ccc(S(=O)(=O)O)cc6)nc(N(CCO)CCO)n5)cc4S(=O)(=O)O)c(S(=O)(=O)O)c3)nc(N(CCO)CCO)n2)cc1`, the molecule was classed as inactive in assay [1], in [2], in assay [3], in assay [6], in assay [5] and in [7].
In the case of `CC(C)(C)NC(=O)[C@H]1CC[C@H]2[C@@H]3CC[C@H]4NC(=O)C=C[C@]4(C)[C@H]3CC[C@]12C`, the molecule was classed as inactive in assay [1], in assay [2], in [3], in assay [6] and in [5].
As to `CCOc1ccc(NC(N)=O)cc1`, the outcome in [1], in [2], in assay [3], in assay [4] and in assay [5] was inactive.
Consider `Oc1ccc(/C=C/c2cc(O)cc(O)c2)cc1`, for which the results for the AC50 in assay [1] and in [6] were 179 µM (active) and 100 µM (active), respectively. Besides, the call in assay [2], in assay [3], in assay [5], in assay [7], in [9] and in assay [10] was inactive.
As for `CC(=O)/C=C/C1C(C)=CCCC1(C)C` (centres undefined), the result in assay [1], in [2], in [3], in assay [4] and in assay [5] was inactive.
On to `CCCC1CCCC(=O)O1` (centres undefined), for which the molecule was called inactive in assay [1], in assay [2], in [3], in [6], in assay [5] and in assay [7].
For the molecule `Oc1ccccc1Cc1ccccc1O`, the call in assay [1], in assay [2], in [3], in assay [6], in assay [9] and in assay [10] was inactive. In addition, the AC50 is 134 µM (active) in assay [5] and 100 µM (active) in assay [7].
With `CC(=O)OCc1ccccc1`, the result in assay [1], in assay [2], in assay [3], in assay [6] and in [5] was inactive.
As to `CC1=CC(C)C(C=O)CC1` (centres undefined), the molecule was classed as inactive in assay [1], in assay [2], in assay [3] and in [5]. Further, the AC50 in assay [4] is 14.1 µM (active).
In the case of `COC(OC)(C(=O)c1ccccc1)c1ccccc1`, the result in [1], in [2], in assay [3], in [6], in assay [5] and in [8] was inactive. Further, the result in assay [9] and in [10] was inactive.
Take `CCC(C)N` (centres undefined): the result in assay [1], in assay [2], in [3], in assay [4] and in [5] was inactive.
As to `CC1=CCC2CC1C2(C)C` (centres undefined), the outcome in [1], in assay [2], in [3], in [6] and in assay [5] was inactive.
In the case of `CCCC=C(C=O)CC`, the outcome in assay [1], in assay [2], in [3], in assay [4] and in [5] was inactive.
Regarding `C=CCCCCCCCCOC(C)=O`, the molecule was classed as inactive in assay [1], in assay [2], in assay [3], in assay [4] and in assay [5].
With `CC(C)CCOCc1ccccc1`, the outcome in assay [1], in [2], in assay [3], in assay [6] and in assay [5] was inactive.
`O=C(Cl)c1ccc(C(=O)Cl)cc1`: the call in assay [1], in assay [2], in assay [3], in [4], in assay [5] and in [7] was inactive.
As to `CC(CC=O)CC(C)(C)C` (centres undefined), the call in assay [1], in [2], in assay [3], in assay [4], in assay [5] and in [7] was inactive.
As for `CCCCc1ccc(Cl)cc1`, the result in assay [1], in [2], in assay [3], in [4], in [5] and in assay [7] was inactive.
